Experiment [1] deals with Nucleoli Translocation, AR (gene 367) (UniProt P10275). In words: UPITT_HCI_U2OS_AR_TIF2_Nucleoli_Antagonist: University of Pittsburgh U2OS Androgen Receptor-Transcriptional Intermediary Factor 2 (AR-TIF2) Antagonism High Content Imaging Assay for Nucleoli Translocation (AID 2283997; active means hit-call score of the fitted dose curve at least 0.9, where 1 is the maximum). A digest of the protocol: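 Measured quantity was AR-RFP fluorescence localized to nucleoli in engineered U2OS cells also bearing TIF2-GFP, acquired on automated high-content imagers. Primary testing used 20 uM compound; actives were confirmed in triplicate wells.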

The target is the same in experiment [2]. In words: UPITT_HCI_U2OS_AR_TIF2_Nucleoli_Agonist: University of Pittsburgh U2OS Androgen Receptor-Transcriptional Intermediary Factor 2 (AR-TIF2) Agonism High Content Imaging Assay for Nucleoli Translocation (AID 2283998; active means hit-call score of the fitted dose curve at least 0.9, where 1 is the maximum). A digest of the protocol:
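Nucleolar translocation of AR-RFP, with TIF2-GFP coexpressed in human osteosarcoma U2OS, imaged by high-content fluorescence. Compounds tested singly at 20 uM final, confirmed in triplicate, then titrated 0.195–50 uM final; gain-of-signal relative to DMSO.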

Experiment [3] addresses Ratio of Nucleoli Translocation and Cytoplasm, AR (gene 367) (UniProt P10275). Description: UPITT_HCI_U2OS_AR_TIF2_Nucleoli_Cytoplasm_Ratio_Agonist: University of Pittsburgh U2OS Androgen Receptor-Transcriptional Intermediary Factor 2 (AR-TIF2) Agonism High Content Imaging Assay for Ratio of Nucleoli Translocation and Cytoplasm (AID 2284000; active means hit-call score of the fitted dose curve at least 0.9, where 1 is the maximum;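 further: hits raise the red nucleolar to cytoplasm ratio above vehicle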). A digest of the protocol:
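Read-out first: nucleolar-to-cytoplasm ratio of red (AR-RFP) signal, quantified by high-content imaging in U2OS cells co-expressing TIF2-GFP. Activity is scored as signal increase over DMSO. Single-point screening used 20 uM final (0.2% DMSO).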

A short description of experiment [4]: CCTE_Harrill_HTTr_Viability_MCF7: CCTE's 6-hour Cell Viability Assessment for the High-Throughput Transcriptomics (HTTr) Platform, in MCF-7 cells cultured in DMEM + 10% fetal bovine serum, Harrill Lab (AID 2284010). A digest of the protocol: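 Cells were dosed with chemicals in an eight-point dilution series, imaged 6 hours later for propidium iodide uptake, and the endpoint was analyzed by bidirectional fitting against DMSO as negative control.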

Experiment [5] is described as follows: CCTE_Harrill_HTTr_Apoptosis_MCF7: CCTE's 6-hour Apoptosis Assessment for the High-Throughput Transcriptomics (HTTr) Platform, in MCF-7 cells cultured in DMEM + 10% fetal bovine serum, Harrill Lab (AID 2284011). In outline: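 High-content imaging of CellEvent Caspase 3/7 Green signal follows a six-hour exposure, with eight concentrations per chemical. MCF-7 cells grown in DMEM plus 10% fetal bovine serum; activity fitted in both directions against DMSO.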

The nature of experiment [6]: CCTE_Harrill_HTTr_CellCount_MCF7: CCTE's Cell Proliferation Assessment for the High-Throughput Transcriptomics (HTTr) Platform, Harrill Lab (AID 2284012; active means hit-call score of the fitted dose curve at least 0.9, where 1 is the maximum;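 further: cells exposed to compound for six hours; intended direction is loss of nuclei count meaning fewer cells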). In outline: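 Chemicals in eight-point dilution series are added to MCF-7 cells for six hours, nuclei are stained with Hoechst and imaged, and per-well nuclei counts are fitted in both directions relative to DMSO controls.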

For experiment [7], the target named is Ratio of Nucleoli Translocation and Cytoplasm, AR (gene 367) (UniProt P10275). Description: UPITT_HCI_U2OS_AR_TIF2_Nucleoli_Cytoplasm_Ratio_Antagonist: University of Pittsburgh U2OS Androgen Receptor-Transcriptional Intermediary Factor 2 (AR-TIF2) Antagonism High Content Imaging Assay for Ratio of Nucleoli Translocation and Cytoplasm (AID 2283999; active means hit-call score of the fitted dose curve at least 0.9, where 1 is the maximum;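 further: antagonists lower the DHT-driven ratio of nucleolar to cytoplasmic red signal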). A digest of the protocol: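 Human osteosarcoma U2OS line, AR fused to RFP, coactivator TIF2 fused to GFP. Cpds 20 uM final, 0.2% DMSO (screen); 0.195–50 uM final, 0.5% DMSO (CRC). Endpoint: nucleoli/cytoplasm red signal ratio, DHT as baseline, loss-of-signal antagonist mode.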

A short description of experiment [8]: CCTE_Simmons_MITO_basal_resp_rate: CCTE's HepG2 Seahorse XF Respirometric Screening Assay at Basal Respiratory State, Simmons Lab (AID 2284001). The note with it: actives raise or lower the signal. A digest of the protocol:
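HepG2 respirometry; 7-pt titration 125 nM–100 uM final; kinetic OCR at 6 min intervals for 72 min; n=3 biological, technical singles; DMSO baseline, gain or loss fit; fenpyroximate (decrease) and 2,4-DNP (increase) controls.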

The nature of experiment [9]: CCTE_Simmons_MITO_max_resp_rate: CCTE's HepG2 Seahorse XF Respirometric Screening Assay at Maximal Respiratory State [uncoupled], Simmons Lab (AID 2284002). Particulars: actives raise or lower the signal. A digest of the protocol:
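Maximal (FCCP-uncoupled) respiration rate in HepG2, from Seahorse kinetic OCR over 72 min at 6 min cycles. Compounds at 125 nM–100 uM final, 7 points, three biological replicates; both directions fit relative to DMSO.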

Experiment [10] is described as follows: CCTE_Simmons_MITO_inhib_resp_rate: CCTE's HepG2 Seahorse XF Respirometric Screening Assay at Inhibited Respiratory State [full ETC block], Simmons Lab (AID 2284006). The note with it: actives raise or lower the signal. In outline:
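Compound injected onto HepG2 cells (125 nM–100 uM final, 7 points); FCCP then rotenone/antimycin A added. Oxygen consumption read every 6 min (3 min mix, 3 min measure) for 72 min. Inhibited-state OCR fitted against DMSO.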

The nature of experiment [11]: CCTE_Shafer_MEA_acute_spike_number: CCTE's Neural Acute Assay for Total Number of Spikes, Shafer Lab (AID 2284008).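 On AC50: curve fitted for decrease in spike count so AC50 reflects inhibitors.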 In outline: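 Total spike count from 40 min recordings before and during compound exposure (0.03-40 uM), given as per-well percent change. Cortical cultures from rat, DIV 13 or 15, 37 C; adaptive detection threshold 8x rms noise.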
A short description of experiment [12]: CCTE_Shafer_MEA_acute_firing_rate_mean: CCTE's Neural Acute Assay for Mean Firing Rate, Shafer Lab (AID 2284009).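 Further: analyzed for loss of signal so actives lower firing rate relative to DMSO.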 A digest of the protocol:
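Percent change in well-mean firing rate was derived from extracellular spikes detected at 8x rms noise (300-5000 Hz band-pass) before and after a 40-min compound exposure. Cultures were primary rat cortical neurons, tested at 0.03-40 uM.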

A short description of experiment [13]: CCTE_Shafer_MEA_acute_burst_number: CCTE's Neural Acute Assay for Single-Electrode Bursts, Shafer Lab (AID 2284013). A digest of the protocol: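 Spontaneous network activity of primary rat cortical neurons was recorded extracellularly on microelectrode arrays at 37 C, with 40-min periods before and during exposure to 0.03-40 uM compound on DIV 13 or 15.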

The nature of experiment [14]: CCTE_Shafer_MEA_acute_burst_duration_mean: CCTE's Neural Acute Assay for Mean Burst Duration, Shafer Lab (AID 2284014).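 Further: hits are decreases in mean burst duration relative to DMSO controls.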 In outline: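 Read-out is the per-well percent change in mean burst duration (first to last spike within a single-electrode burst) between 40-min recordings before and after compound. Cultures were primary rat cortical neurons on MEAs, dosed at 0.03-40 uM on DIV 13 or 15.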

Experiment [15] can be described thus: CCTE_Shafer_MEA_acute_per_burst_spike_number_mean: CCTE's Neural Acute Assay for Average Number of Spikes Per Burst, Shafer Lab (AID 2284015).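 Further: hits are decreases in mean spikes per burst versus baseline.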 A digest of the protocol:
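We recorded spontaneous network firing of rat cortical neurons for 40 min before and 40 min during exposure to compound at 0.03-40 uM, at 37 C. Spikes were detected adaptively at 8x rms noise, and the change in average spikes per burst was fitted against DMSO.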

Experiment [16] in a line: CCTE_Shafer_MEA_acute_interburst_interval_mean: CCTE's Neural Acute Assay for Mean Interburst Interval, Shafer Lab (AID 2284016).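 Further: percent change of mean interburst interval versus each well's own pre-dose baseline; curves fitted for decrease in interburst interval relative to DMSO.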 A digest of the protocol: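 MEA recording of spontaneous network bursting in primary rat cortical cultures; mean interburst interval was compared before and after a 40-min compound exposure (0.03-40 uM) and expressed as percent change, relative to DMSO.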

Experiment [17] can be described thus: CCTE_Shafer_MEA_acute_burst_percentage_mean: CCTE's Neural Acute Assay for Percentage of Spikes in a Burst, Shafer Lab (AID 2284017).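 On AC50: curve fitted for loss of signal so potency reflects decreased burst percentage.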 A digest of the protocol:
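Compounds were tested at 0.03-40 uM on primary rat cortical neuron networks grown over microelectrodes, with at least three wells per compound. Spontaneous firing was recorded for 40 min before and 40 min after dosing, and the change in burst percentage was computed per well.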

Experiment [18] is described as follows: CCTE_Shafer_MEA_acute_burst_percentage_std: CCTE's Neural Acute Assay for Standard Deviation of Burst Percentage, Shafer Lab (AID 2284018).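 Further: fitted in the negative direction so actives lower burst percentage SD.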 In outline:
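Value is percent change from baseline in the across-electrode SD of spikes-in-bursts percentage, wells with >/= 10 active electrodes. Acute 40-min exposure to 0.03-40 uM on DIV 13 or 15 rat cortical cultures, recorded at 37 C after 40-min baseline.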

A short description of experiment [19]: CCTE_Shafer_MEA_acute_per_network_burst_spike_number_mean: CCTE's Neural Acute Assay for Average Number of Spikes in a Network Burst, Shafer Lab (AID 2284019).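 On AC50: curve fitted for loss of signal so actives reduce spikes per network burst.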 A digest of the protocol:
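Read-out is mean spike count per network burst, taken as percent change between a 40-min pre-exposure and a 40-min post-exposure recording per well. Rat primary cortical neurons on MEAs at 37 C, DIV 13 or 15; compounds at 0.03-40 uM.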

Experiment [20] can be described thus: CCTE_Simmons_MITO_viability: CellTiter-Glo Viability Assessment for CCTE's HepG2 Seahorse XF Respirometric Screening Assay [post-hoc], Simmons Lab (AID 2284007; active means hit-call score of the fitted dose curve at least 0.9, where 1 is the maximum). A digest of the protocol:
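After the Seahorse oxygen-consumption sequence (basal, FCCP, rotenone/antimycin A; 72 min total), HepG2 viability was scored as ATP content by bioluminescence. Chemicals ran at seven concentrations up to 100 uM final for 90 min.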

The record followed here is PubChem BioAssay (EPA / NIEHS).

Inconclusive results are not listed. Calls of active or inactive are those of the source. How the source made its calls, unless noted: active means hit-call score of the fitted dose curve at least 0.9, where 1 is the maximum; inactive means score below 0.9.

Sequence of Nucleoli Translocation, AR (gene 367) (P10275 whole entry, looked up): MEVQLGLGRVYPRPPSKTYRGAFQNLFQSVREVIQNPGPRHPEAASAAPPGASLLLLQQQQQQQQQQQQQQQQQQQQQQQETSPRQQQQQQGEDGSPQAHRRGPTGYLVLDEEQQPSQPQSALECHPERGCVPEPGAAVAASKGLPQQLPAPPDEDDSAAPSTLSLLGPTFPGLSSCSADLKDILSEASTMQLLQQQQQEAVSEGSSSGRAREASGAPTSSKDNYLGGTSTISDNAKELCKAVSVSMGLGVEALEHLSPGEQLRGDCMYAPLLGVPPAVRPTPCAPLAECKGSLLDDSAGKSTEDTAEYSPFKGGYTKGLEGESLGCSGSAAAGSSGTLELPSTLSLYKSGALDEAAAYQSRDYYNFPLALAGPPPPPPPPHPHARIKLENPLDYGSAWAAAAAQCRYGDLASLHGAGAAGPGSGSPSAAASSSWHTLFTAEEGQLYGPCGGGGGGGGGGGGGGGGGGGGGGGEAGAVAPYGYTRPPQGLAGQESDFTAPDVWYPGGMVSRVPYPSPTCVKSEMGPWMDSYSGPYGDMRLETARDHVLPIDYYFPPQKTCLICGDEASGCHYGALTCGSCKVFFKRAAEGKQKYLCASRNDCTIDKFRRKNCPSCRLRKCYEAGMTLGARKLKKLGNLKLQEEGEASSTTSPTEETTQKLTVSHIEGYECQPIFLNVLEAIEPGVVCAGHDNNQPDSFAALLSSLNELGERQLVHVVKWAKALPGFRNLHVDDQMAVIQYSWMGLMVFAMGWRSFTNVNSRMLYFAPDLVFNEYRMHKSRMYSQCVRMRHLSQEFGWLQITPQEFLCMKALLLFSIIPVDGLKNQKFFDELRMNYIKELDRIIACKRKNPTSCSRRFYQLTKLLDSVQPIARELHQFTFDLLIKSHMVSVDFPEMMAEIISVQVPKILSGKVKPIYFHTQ
Sequence of Ratio of Nucleoli Translocation and Cytoplasm, AR (gene 367) (P10275 whole entry, looked up, the tested form may be a part): as the sequence (P10275 whole entry, looked up) above

As for `O=c1ccc(=O)[nH][nH]1`, the outcome in experiment [1], in experiment [2], in [3], in [4], in [5] and in experiment [6] was inactive.
On to `COP(=O)(OC)SCn1c(=O)oc2cc(Cl)cnc21`, for which the compound was classed as inactive in [1], in experiment [2], in experiment [7], in [3], in experiment [4] and in experiment [5]. Also, the outcome in experiment [6] was inactive.
In the case of `CN(C)[C@@H]1C(=O)C(C(N)=O)=C(O)[C@@]2(O)C(=O)C3=C(O)c4c(O)cccc4[C@@](C)(O)[C@H]3[C@H](O)[C@@H]12`, the result in experiment [8], in [9], in [10], in experiment [11], in [12] and in experiment [4] was inactive. For the same compound, the result in experiment [6], in experiment [13], in experiment [14], in experiment [15], in experiment [16] and in experiment [17] was inactive. For the same compound, the compound was called inactive in [18] and in [19].
In the case of `CC1(C(=O)Nc2ccc(O)c(Cl)c2Cl)CCCCC1`, the values for the AC50 in experiment [8] and in experiment [9] were 29.8 µM (active) and 31.4 µM (active), respectively. The call in experiment [10], in experiment [20] and in [4] was inactive.
In the case of `CCOP(=S)(Oc1cnc(C(C)(C)C)nc1)OC(C)C` (stereo unspecified), the AC50 is 59.3 µM (active) in experiment [8]; 50 µM (active) in [9]; 15.6 µM (active) in experiment [11]; 15.5 µM (active) in experiment [12]; 29.4 µM (active) in [15]; 35.6 µM (active) in experiment [17]. The AC50 in [19] was 20 µM (active). Further, the compound was called inactive in [10], in [20], in experiment [4], in [5], in experiment [13] and in experiment [14]. Besides, the result in experiment [16] and in [18] was inactive.
For `CCC(=O)Nc1ccc(Cl)c(Cl)c1`, the AC50 in [1] is 14.3 µM (active); in experiment [8] it was 41.1 µM (active); in [9], 27.3 µM (active). For the same compound, the outcome in experiment [7], in experiment [3], in [10], in experiment [20] and in experiment [4] was inactive.
Consider `CC(COc1ccc(Oc2ccccc2)cc1)Oc1ccccn1` (stereo unspecified), for which the outcome in experiment [1], in experiment [7], in experiment [8], in experiment [9], in [10] and in experiment [4] was inactive. Also, the call in experiment [6], in experiment [13], in [16] and in [19] was inactive. Moreover, the AC50 in experiment [11] is 20 µM (active); in [12], 20 µM (active); in experiment [14], 20 µM (active); in [15], 10.2 µM (active); in experiment [17], 10.3 µM (active); in experiment [18] it was 20 µM (active).

Broadly, the AC50 is the concentration at which the activity in the assay is half-maximal.
